These results are taken from article PMC4336329 (PLoS ONE, 2015).

Structures are written as SMILES. About 14,000 (4.5%) of roughly 310,000 compounds showed an effect of 50% or more. The effect is printed as a negative number. The sample as a whole holds a higher share of strong results than the screen did.
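Note: peak tail current of the secondary pulse compared with the same well before compound.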

human ether-à-go-go-related gene (hERG) potassium channel, sequence (Q12809 whole entry, looked up): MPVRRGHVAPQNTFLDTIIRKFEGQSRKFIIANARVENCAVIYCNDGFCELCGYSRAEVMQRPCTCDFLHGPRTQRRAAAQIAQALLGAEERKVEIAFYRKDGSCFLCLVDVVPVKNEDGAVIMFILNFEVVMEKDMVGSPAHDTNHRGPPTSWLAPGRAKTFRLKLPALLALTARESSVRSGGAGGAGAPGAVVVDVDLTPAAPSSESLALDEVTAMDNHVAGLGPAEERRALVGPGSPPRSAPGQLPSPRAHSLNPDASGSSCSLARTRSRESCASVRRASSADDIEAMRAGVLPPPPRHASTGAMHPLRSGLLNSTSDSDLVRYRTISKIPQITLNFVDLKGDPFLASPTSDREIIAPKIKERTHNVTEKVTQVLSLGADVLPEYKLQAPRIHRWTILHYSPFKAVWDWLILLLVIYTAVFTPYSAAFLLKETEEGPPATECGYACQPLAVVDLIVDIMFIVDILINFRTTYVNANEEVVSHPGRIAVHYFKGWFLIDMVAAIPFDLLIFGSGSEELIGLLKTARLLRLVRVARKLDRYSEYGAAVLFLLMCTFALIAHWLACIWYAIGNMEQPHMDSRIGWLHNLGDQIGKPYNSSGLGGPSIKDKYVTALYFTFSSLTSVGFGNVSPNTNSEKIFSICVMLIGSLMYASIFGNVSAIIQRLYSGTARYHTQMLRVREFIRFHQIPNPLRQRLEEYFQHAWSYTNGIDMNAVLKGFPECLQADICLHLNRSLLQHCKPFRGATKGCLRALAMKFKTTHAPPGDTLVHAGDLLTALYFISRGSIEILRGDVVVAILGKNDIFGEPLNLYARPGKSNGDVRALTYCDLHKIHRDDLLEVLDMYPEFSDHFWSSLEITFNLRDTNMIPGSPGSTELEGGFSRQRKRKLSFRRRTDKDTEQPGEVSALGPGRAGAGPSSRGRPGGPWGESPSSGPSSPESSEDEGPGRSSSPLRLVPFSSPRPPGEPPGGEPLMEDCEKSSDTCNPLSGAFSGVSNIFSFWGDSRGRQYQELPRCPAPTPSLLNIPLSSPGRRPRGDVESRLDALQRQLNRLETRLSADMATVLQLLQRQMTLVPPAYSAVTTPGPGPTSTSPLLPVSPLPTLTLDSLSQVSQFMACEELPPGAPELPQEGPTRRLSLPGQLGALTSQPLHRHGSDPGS

The assay concerns the target human ether-à-go-go-related gene (hERG) potassium channel (human, UniProt Q12809). Nature of the assay: primary screen, population patch clamp on CHO cells stably expressing hERG; higher = less effect of the substance.
Consider `S=C(NC1CC1)N1CCN(c2ccc(Cl)cc2)CC1`, for which the “hERG current change (%, negative = inhibition) at 10uM” value amounted to 1.76%.

With `CCN1C(Nc2ccccc2)=NC[C@@H]1CC(C)C`, the “hERG current change (%, negative = inhibition) at 10uM” value is 3.75%.

For `CC(=O)Nc1ccc(NC(=O)c2cc([N+](=O)[O-])cc([N+](=O)[O-])c2)cc1`, the “hERG current change (%, negative = inhibition) at 10uM” value is reported as 22.5%.

As for `O=C(NN1C(=O)c2ccccc2NC1c1ccoc1)c1ccc([N+](=O)[O-])cc1` (centres unmarked), the “hERG current change (%, negative = inhibition) at 10uM” value is recorded as -41.8%.

For the compound `CC(C)CC(=O)Nc1nnc(SCC(=O)NCc2ccc3c(c2)OCO3)s1`, the “hERG current change (%, negative = inhibition) at 10uM” value stood at 17.7%.

Regarding `COc1ccc(S(=O)(=O)N2N=C(c3ccc(NS(C)(=O)=O)cc3)CC2c2ccco2)cc1` (centres unmarked), the “hERG current change (%, negative = inhibition) at 10uM” value is reported as -74.2%.

`O=C(/C=C\Nc1ccc2c(c1)OCO2)c1cccs1`: the “hERG current change (%, negative = inhibition) at 10uM” value is listed as 17.6%.

With `Cc1ccc(S(=O)(=O)CC(=O)N(CCCN(C)C)c2nc3ccc(C)cc3s2)cc1.Cl`, the “hERG current change (%, negative = inhibition) at 10uM” value worked out at -43.9%.

With `CN(C)C(=O)CSc1nc2ccccc2c(=O)[nH]1`, the “hERG current change (%, negative = inhibition) at 10uM” value stood at 22%.

On to `CC(=O)Nc1ccc(N(C(=O)CNC(=O)c2cccs2)C(C(=O)NCC2CCCO2)c2ccccc2)cc1` (centres unmarked), for which the “hERG current change (%, negative = inhibition) at 10uM” value was 13.2%.

Turning to `Cc1ccc(-n2ncc3c2CCCC3NC(=O)CSc2ccccn2)cc1C` (centres unmarked), the “hERG current change (%, negative = inhibition) at 10uM” value is on record as -17.2%.

For `COc1ccc(OC)c(N2C(=O)NC(=O)/C(=C/c3ccc([N+](=O)[O-])s3)C2=O)c1`, the “hERG current change (%, negative = inhibition) at 10uM” value is on record as 12.9%.

As for `O=c1ccc2cc(S(=O)(=O)N3CCN(c4cc(Cl)ccc4Cl)CC3)ccc2o1`, the “hERG current change (%, negative = inhibition) at 10uM” value was -20.7%.

For `Cn1c(CNC(=O)c2ccccc2F)nnc1SCC(=O)N1CCN(c2ccccc2)CC1`, the “hERG current change (%, negative = inhibition) at 10uM” value is -8.2%.

As to `CC(C)NCC(=O)Nc1c2c(nc3ccccc13)CCC2.O=C(O)C(=O)O`, the “hERG current change (%, negative = inhibition) at 10uM” value was 6.26%.

Regarding `Cn1c(=S)c2[nH]c(SCCN3CCCC3)nc2n(C)c1=O`, the “hERG current change (%, negative = inhibition) at 10uM” value is listed as 10.5%.

As for `CCOC(=O)C1(CCOc2ccccc2)CCN(Cc2ccc(OC)cc2)CC1`, the “hERG current change (%, negative = inhibition) at 10uM” value is given as -75.1%.

On to `CC(=O)NC(Cc1ccccc1C)C(=O)NC1CCN(c2ncccc2[N+](=O)[O-])CC1` (centres unmarked), for which the “hERG current change (%, negative = inhibition) at 10uM” value is reported as -1.73%.

With `NC(=O)c1nsc(C(=O)N(CCCN2CCOCC2)C(C(=O)NC2CCCCC2)c2ccc(Cl)cc2)c1N` (centres unmarked), the “hERG current change (%, negative = inhibition) at 10uM” value is -42.8%.

For `COc1ccc(-n2c(SCC(=O)NNC(=O)c3ccccc3C)nnc2-c2ccncc2)cc1`, the “hERG current change (%, negative = inhibition) at 10uM” value turned out to be -7.21%.

Take `COc1ccc(CC(=O)N2N=C(C)CC2(O)C(F)(F)F)cc1` (centres unmarked): the “hERG current change (%, negative = inhibition) at 10uM” value stood at 2.87%.

As for `CN1CCN(CCC(=O)Nc2ccc(C3CCCC3)cc2)CC1.Cl`, the “hERG current change (%, negative = inhibition) at 10uM” value is -55.1%.

Regarding `O=C(CN(Cc1ccccc1)C(=O)CCC(=O)Nc1nccs1)NCc1ccc(F)cc1`, the “hERG current change (%, negative = inhibition) at 10uM” value is listed as -1.38%.

Regarding `O=C(c1cccs1)N1CCC(N2CCN(c3ccccc3)CC2)CC1`, the “hERG current change (%, negative = inhibition) at 10uM” value is -51.2%.

On to `Cc1cc(NC(=O)c2ccc(F)cc2)ccc1NC(=O)c1ccco1`, for which the “hERG current change (%, negative = inhibition) at 10uM” value is reported as 2.98%.

Take `Cc1ccccc1NC(=O)CN(C)S(=O)(=O)c1cccs1`: the “hERG current change (%, negative = inhibition) at 10uM” value was found to be 2.52%.

As for `COc1ccc(OC)c(-n2c(CNC3CCN(Cc4ccccc4)CC3)nc3ccccc3c2=O)c1`, the “hERG current change (%, negative = inhibition) at 10uM” value is recorded as -76.6%.

With `CCCn1c2ccccc2c2cnn(CC(=O)NCCCN3CCN(c4ccccc4)CC3)c(=O)c21`, the “hERG current change (%, negative = inhibition) at 10uM” value was -74.2%.

With `CCCNc1c(NS(=O)(=O)c2ccc3c(c2)CCCC3)c(=O)oc2ccccc12`, the “hERG current change (%, negative = inhibition) at 10uM” value came to 8.8%.

As to `O=C(COc1ccc(Cl)cc1)Nc1ccc2c(c1)nc1n2CCOC1`, the “hERG current change (%, negative = inhibition) at 10uM” value stood at -34%.

Take `Cc1ccc(OCC(=O)N(C)CC(=O)Nc2ccc(Cl)c(C(F)(F)F)c2)c([N+](=O)[O-])n1`: the “hERG current change (%, negative = inhibition) at 10uM” value is listed as -54.8%.

As to `CCC(=O)N/N=C/c1ccc(OS(=O)(=O)c2ccccc2)cc1`, the “hERG current change (%, negative = inhibition) at 10uM” value was -17.5%.

With `C=CCNC(=O)C(C)N1c2cccc3cccc(c23)S1(=O)=O` (centres unmarked), the “hERG current change (%, negative = inhibition) at 10uM” value is 9.53%.

On to `COc1cccc(NC(=O)c2ccc(CN3CCN(c4ccccc4)CC3)cc2)c1`, for which the “hERG current change (%, negative = inhibition) at 10uM” value is recorded as -48.8%.

On to `NC(=O)C1=C[C@H](c2ccc(C(F)(F)F)cc2)C[C@H](OCCCCO)O1`, for which the “hERG current change (%, negative = inhibition) at 10uM” value amounted to -4.54%.

`COc1ccc(NC(=O)COC(=O)C2CC2)c(OC)c1`: the “hERG current change (%, negative = inhibition) at 10uM” value is -0.146%.

In the case of `CCOC(=O)c1cnc(SCC(=O)Nc2nnc(CC)s2)nc1N`, the “hERG current change (%, negative = inhibition) at 10uM” value is given as 8.46%.

On to `O=C(NCc1ccc2c(c1)OCO2)c1ccccc1Cl`, for which the “hERG current change (%, negative = inhibition) at 10uM” value came out at -2.6%.

As for `O=C(c1ccco1)N1CCN(C(=O)c2cc(-c3ccc(F)cc3)no2)CC1`, the “hERG current change (%, negative = inhibition) at 10uM” value was -65.1%.

As to `Cc1c(C(=O)N2CCN(c3ccccc3F)CC2)sc2nc(-c3ccccc3)cn12`, the “hERG current change (%, negative = inhibition) at 10uM” value was found to be -14.1%.

On to `Cc1nc2ccccc2c(=O)n1Cc1ccco1`, for which the “hERG current change (%, negative = inhibition) at 10uM” value was -7.41%.

Take `Cc1ccc(S(=O)(=O)N2CCCC2)cc1C(=O)N1CCN(Cc2ccccc2)CC1`: the “hERG current change (%, negative = inhibition) at 10uM” value is recorded as -8.29%.

For the compound `COc1ccc(CN2CCC(C(=O)N3CCN(c4ccccc4F)CC3)CC2)cc1OC`, the “hERG current change (%, negative = inhibition) at 10uM” value is reported as -37%.

On to `CCCC(c1nnnn1Cc1ccc(OC)cc1)N1CCN(C(=O)c2ccco2)CC1` (centres unmarked), for which the “hERG current change (%, negative = inhibition) at 10uM” value was -51.3%.

Consider `CCSc1ccccc1C(=O)Nc1cccnc1`, for which the “hERG current change (%, negative = inhibition) at 10uM” value stood at -5.83%.

`CC(C)NC(=S)N/N=C1\CCCc2ccccc21`: the “hERG current change (%, negative = inhibition) at 10uM” value was 10.4%.

As to `CCCN=C(C)c1c(-c2ccccc2)[nH]n(-c2nc3ccccc3s2)c1=O`, the “hERG current change (%, negative = inhibition) at 10uM” value was determined as -7.79%.

`COCCNC(=O)c1cccc(OC2CCN(Cc3ccc(OC(F)F)cc3)CC2)c1`: the “hERG current change (%, negative = inhibition) at 10uM” value is listed as -73.5%.

For the compound `CC1C(C#N)=C(N)OC2=C1C(=O)CC(C)(C)C2` (centres unmarked), the “hERG current change (%, negative = inhibition) at 10uM” value is 9.35%.

On to `CCCN(CC(=O)Nc1ccccc1C)C(=O)/C=C/c1ccc(OCC)c(OC)c1`, for which the “hERG current change (%, negative = inhibition) at 10uM” value is recorded as -46.7%.

With `COC(=O)c1ccc(NC(=S)N2CCN(C(=O)c3ccco3)CC2)cc1`, the “hERG current change (%, negative = inhibition) at 10uM” value is given as -4.94%.

As to `CCOc1ccc(CN2CCN(S(=O)(=O)c3ccc(NC(C)=O)cc3)CC2)cc1.O=C(O)C(=O)O`, the “hERG current change (%, negative = inhibition) at 10uM” value is on record as -50.4%.

With `COc1ccc(NC(=O)CSc2ccc3nnc(-c4ccccn4)n3n2)c(OC)c1`, the “hERG current change (%, negative = inhibition) at 10uM” value is recorded as -25.9%.

With `CCN(CCCNC(=O)Cn1ncc2c([nH]c3ccccc32)c1=O)Cc1ccccc1`, the “hERG current change (%, negative = inhibition) at 10uM” value is -67%.

Take `COCCNc1cc(C)nc2ccccc12.Cl`: the “hERG current change (%, negative = inhibition) at 10uM” value was -10.8%.

For `Cc1c(C(=O)N2CCOCC2)[nH]c2ccc(OCc3ccccc3)cc12`, the “hERG current change (%, negative = inhibition) at 10uM” value is -13.2%.

As to `COc1ccc(NC(=O)C2CCCCN2N)cc1OCC(C)C.O=C(O)C(=O)O` (centres unmarked), the “hERG current change (%, negative = inhibition) at 10uM” value is listed as -5.25%.

Take `Cc1cc(C(=O)NC2CC(C)(C)Cc3c2cnn3-c2cccc(F)c2)n(C)n1` (centres unmarked): the “hERG current change (%, negative = inhibition) at 10uM” value is -32.6%.

For the compound `CCOc1cccc2sc(N3CCN(C(=O)c4ccc5ncsc5c4)CC3)nc12`, the “hERG current change (%, negative = inhibition) at 10uM” value turned out to be 2.18%.
